Compound activity from PubChem.
Compounds with a hit are over-represented: about 1.2% of the library has one in this group of screens.
ugtP null kill: growth inhibition of ugtP-null S. aureus, primary screen, RN4220 ugtP deletion, OD600; growth inhibition, % (concentration not given with the values); 330,000 tested, 0.54% active; AID 1259309, 2017; 16 h; in the data active = growth inhibition above about 68%
RN4220 kill: growth inhibition of S. aureus RN4220, primary screen, OD600 | 16 h | inhibition, % (concentration not given with the values) | 330,000 tested, 0.33% active; in the data active = inhibition above about 85%
BJeLR viability: MLPCN primary cell-based screen for lethality selective to Ras in HRASV12 cells; AID 1554, 2009; BJeLR (HRASV12) viability, CellTiter-Glo ATP luminescence, 48 h; 300,000 tested, 0.17% active; inhibition, % (no concentration beside the values); in the data active = inhibition above about 50%
MazF activator: activators of E. coli MazEF toxin-antitoxin RNase, primary screen, biochemical, fluorescence, uHTS; Endoribonuclease toxin MazF (Escherichia coli (strain K12)), P0AE70; FAM/BHQ RNA-DNA oligo cleavage fluorescence, 5 h; activation, % at 20 µM; 350,000 tested, 0.32% active; AID 504720, 2011; in the data active = activation above about 50%
Target sequence (P0AE70 whole entry, looked up): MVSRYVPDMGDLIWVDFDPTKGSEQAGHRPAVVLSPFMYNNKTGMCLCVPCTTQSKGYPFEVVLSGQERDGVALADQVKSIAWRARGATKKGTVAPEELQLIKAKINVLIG
PriA SSB inh: inhibitors of Klebsiella pneumoniae PriA binding to SSB C-terminal tail, primary screen, biochemical, AlphaScreen; AlphaScreen SSBct-PriA binding, biotinylated peptide; inhibition, % at 33 µM; 430,000 tested, 0.6% active; AID 1272365, 2023; in the data active = inhibition mostly above about 37%, no sharp cut-off; inactive = mostly below about 20%
Numbers stand for hits; ! = not confirmed by another sample.

How did S=c1[nH]nc(-c2ccccc2)n1/N=C/c1cccs1 do in these assays?
BJeLR viability: inactive; MazF activator: inactive

What do the screens show for `O=C(CSc1nnc(NC(=O)C2CC(=O)N(c3ccc(F)cc3)C2)s1)NCC1CCCO1` (stereo unspecified)?
ugtP null kill: inactive; RN4220 kill: inactive; BJeLR viability: inactive; MazF activator: inactive; PriA SSB inh: inactive

What do the screens show for `Cc1ccccc1N=Nc1c(O)[nH]c2ccccc12`?
ugtP null kill: inactive; RN4220 kill: inactive; BJeLR viability: inactive; MazF activator: 481.6; PriA SSB inh: inactive

How did CCOc1ccc(Nc2ccc([N+](=O)[O-])c3nonc23)cc1 do in these assays?
ugtP null kill: inactive; RN4220 kill: inactive; BJeLR viability: inactive; MazF activator: inactive; PriA SSB inh: 78

What do the screens show for `Cn1ccnc1Sc1ccc(C=NNC(=O)c2ccccc2[N+](=O)[O-])cc1[N+](=O)[O-]`?
ugtP null kill: inactive; RN4220 kill: inactive; PriA SSB inh: inactive

What do the screens show for `CC[n+]1c(/C=C/C=C/N(C(C)=O)c2ccccc2)sc2ccccc21`?
BJeLR viability: inactive; MazF activator: 154.0; PriA SSB inh: inactive

How did O=S(=O)(c1ccc(OC(F)(F)F)cc1)N(Cc1ccsc1)C1CC1 do in these assays?
PriA SSB inh: inactive

How did Cc1ccc(C(C(=O)NCc2ccco2)N(C(=O)CNC(=O)c2cccs2)c2ccc(C)cc2C)cc1 (stereo unspecified) do in these assays?
ugtP null kill: inactive; RN4220 kill: inactive; BJeLR viability: inactive; MazF activator: inactive; PriA SSB inh: inactive

How did O=C(COc1coc(CN2CCN(c3ccccc3)CC2)cc1=O)Nc1ccc(F)cc1 do in these assays?
ugtP null kill: inactive; RN4220 kill: inactive; BJeLR viability: inactive; MazF activator: inactive; PriA SSB inh: 45.6

How did OCCCn1c(-c2ccccc2)csc1=Nc1ccccc1 do in these assays?
ugtP null kill: inactive; RN4220 kill: inactive; BJeLR viability: inactive; MazF activator: inactive; PriA SSB inh: 42.1

Results for Cc1ccccc1OCC(O)Cn1c(N2CCCCC2)nc2c1c(=O)[nH]c(=O)n2C (stereo unspecified) ?
ugtP null kill: inactive; RN4220 kill: inactive; BJeLR viability: inactive; MazF activator: inactive; PriA SSB inh: inactive

What do the screens show for `CN(Cc1cc(=O)n2ccsc2n1)Cc1nc2ccccc2c(=O)[nH]1`?
ugtP null kill: inactive; RN4220 kill: inactive; BJeLR viability: inactive; MazF activator: inactive; PriA SSB inh: inactive

What do the screens show for `CC(C)(C)c1nnc(N/N=C/c2cc(Br)ccc2O)n(N)c1=O`?
BJeLR viability: 85; MazF activator: inactive

What do the screens show for `Cc1ccc(-c2ccc(C3C4C=CCC[C@@]4(C)C(=O)N3Cc3ccccc3)c(F)c2)cc1` (stereo partly specified)?
ugtP null kill: 81.2; RN4220 kill: inactive

Results for CSc1cccc(C(=O)Nc2nnc(Cc3cccs3)o2)c1 ?
PriA SSB inh: inactive

What do the screens show for `Nc1nc(Nc2cccc(F)c2)nc(NCc2ccco2)c1[N+](=O)[O-]`?
ugtP null kill: inactive; RN4220 kill: inactive; BJeLR viability: inactive; MazF activator: 65.9; PriA SSB inh: inactive

What do the screens show for `Cc1ccsc1/C=N/Nc1nc(=O)[nH]nc1C`?
BJeLR viability: inactive; MazF activator: inactive

How did Cc1cccc(C)c1NC(=O)C1c2cccc[n+]2CC(=O)N1Cc1ccc2c(c1)OCO2 (stereo unspecified) do in these assays?
ugtP null kill: inactive; RN4220 kill: inactive; BJeLR viability: inactive; MazF activator: inactive; PriA SSB inh: inactive

Results for O=C(NCc1ccco1)/C(=C\c1cccs1)NC(=O)c1ccco1 ?
ugtP null kill: inactive; RN4220 kill: inactive; BJeLR viability: inactive; MazF activator: inactive; PriA SSB inh: inactive

How did COc1cccc(-c2sc3ccccc3c2-c2ccc(OCCN(C)C)cc2)c1 do in these assays?
MazF activator: inactive; PriA SSB inh: 40

Results for CN(C)c1ccc(/C=C/C=C/c2sc3ccccc3[n+]2C)cc1 ?
BJeLR viability: 58.7; MazF activator: inactive; PriA SSB inh: 40.5

Results for CCOC(=O)N1CCC(N2C(=O)c3ccc(C(=O)NCCC(C)C)cc3C2=O)CC1 ?
ugtP null kill: inactive; RN4220 kill: inactive; BJeLR viability: inactive; MazF activator: inactive; PriA SSB inh: inactive

Results for Nc1nc(-c2cccc(-c3csc(N)n3)n2)cs1 ?
PriA SSB inh: 113.5

Results for O=C(Nc1nnc(Cc2cccs2)o1)c1cccs1 ?
PriA SSB inh: inactive

Results for CCCOc1cc2c(C#N)c(N3CCCC3)nc(N)c2c(N)n1 ?
ugtP null kill: inactive; RN4220 kill: inactive; BJeLR viability: inactive; MazF activator: 63; PriA SSB inh: inactive

What do the screens show for `O=C(C1=NN[C@@H]2C(=O)N(c3cccc(C(F)(F)F)c3)C(=O)[C@H]12)c1ccc2ccccc2n1`?
ugtP null kill: inactive; RN4220 kill: inactive; BJeLR viability: inactive; MazF activator: 96.5; PriA SSB inh: inactive

What do the screens show for `Cc1cc(N2C(=O)C(O)=C(C(=O)c3cc4ccccc4o3)C2c2cccs2)no1` (stereo unspecified)?
BJeLR viability: inactive; MazF activator: inactive; PriA SSB inh: inactive

How did Cc1c(C(=O)NC(=S)Nc2ccccc2N2CCCC2)cccc1[N+](=O)[O-] do in these assays?
ugtP null kill: 96; RN4220 kill: inactive; BJeLR viability: inactive; MazF activator: inactive; PriA SSB inh: inactive

Results for CNc1ccc(Br)cc(C(=O)/C=C/c2ccc(OC)cc2OC)c1=O ?
ugtP null kill: 98; RN4220 kill: inactive; BJeLR viability: inactive; MazF activator: inactive; PriA SSB inh: inactive

How did C=C(C)C(=O)Nc1cccc(C2=NOC3(C2)C[C@@H](C(N)=O)N(C(=O)c2ccc(OC)cc2)C3)c1 (stereo partly specified) do in these assays?
BJeLR viability: inactive; MazF activator: inactive; PriA SSB inh: 48

How did Fc1ccccc1-c1nc(NCc2ccco2)c2ccccc2n1 do in these assays?
ugtP null kill: inactive; RN4220 kill: inactive; BJeLR viability: inactive; MazF activator: inactive; PriA SSB inh: inactive

How did CCCNC(=O)Cn1cnc2sc(C(=O)N3CCN(c4ccc(F)cc4)CC3)c(C)c2c1=O do in these assays?
ugtP null kill: inactive; RN4220 kill: inactive; BJeLR viability: inactive; MazF activator: inactive; PriA SSB inh: inactive

What do the screens show for `CCc1ccc2nc(N(CCCN(C)C)C(=O)c3ccc(C(=O)c4ccccc4)cc3)sc2c1`?
ugtP null kill: inactive; RN4220 kill: inactive; BJeLR viability: inactive; MazF activator: inactive; PriA SSB inh: 47!

Results for C[C@@H]1CC=C[C@H]2[C@H]1C(=O)N(Cc1ccccc1)[C@H]2c1ccc2ccccc2c1/C=C/c1ccccc1 ?
BJeLR viability: inactive; MazF activator: inactive; PriA SSB inh: inactive
